hNpr1 antagonist: human Npr1 receptor antagonism; HEK293 hNpr1 GloSensor cGMP, ANP-stimulated luminescence; Potency, µM (highest dose often 46.3 µM), inactives show top-dose activity change, negative = inhibition, hits mostly inhibitors; 1.6% of 76,000 active; calls by dose curve; further: on the % scale 0 is the no-effect control and ±100 the full control effect; nearly all actives have a fitted effect of over 60% in size
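HEK293 cells stably expressing human Npr1 and cGMP GloSensor pGS-40F, loaded 2 h with 2% GloSensor reagent, given compound 30 min at room temperature. Luminescence read before and 20 min after 0.1 nM hNppA.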
GPT2 inh: inhibitors of human GPT2 alanine aminotransferase; AID 1671188; 0.25% of 100,000 active; Recombinant GPT2, coupled pyruvate oxidase/HRP Amplex Red fluorescence; Potency, µM (titrated, usually from 57.7 µM), without a hit: top-dose activity change, negative = inhibition, most hits filed as inhibitors; further: on the % scale 0 is the no-effect control and ±100 the full control effect; nearly all actives have a fitted effect of over 60% in size
Target sequence (Q8TD30 whole entry, looked up): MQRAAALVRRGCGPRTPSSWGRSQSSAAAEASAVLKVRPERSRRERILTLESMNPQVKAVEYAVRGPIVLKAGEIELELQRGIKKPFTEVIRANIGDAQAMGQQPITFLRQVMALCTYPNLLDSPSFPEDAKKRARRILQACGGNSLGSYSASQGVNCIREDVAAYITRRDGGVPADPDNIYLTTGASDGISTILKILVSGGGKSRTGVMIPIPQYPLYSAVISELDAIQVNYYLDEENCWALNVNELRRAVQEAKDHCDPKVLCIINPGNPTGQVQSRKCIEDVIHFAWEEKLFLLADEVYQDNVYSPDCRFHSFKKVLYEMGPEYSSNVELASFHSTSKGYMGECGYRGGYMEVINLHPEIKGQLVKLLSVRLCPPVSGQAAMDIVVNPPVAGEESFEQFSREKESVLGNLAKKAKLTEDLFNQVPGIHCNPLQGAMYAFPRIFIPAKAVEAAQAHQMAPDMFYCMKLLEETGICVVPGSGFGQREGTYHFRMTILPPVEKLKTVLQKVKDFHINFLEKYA
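GPT2 10ng/uL, a-KG 250uM, L-Ala 2mM, HEPES pH7.5 + 0.0001% Tween; 30 min RT. Then Amplex mix (PO/HRP/ThPP), 30 min RT dark, fluorescence. AOA 50uM used as positive control.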
3T3 cytotox: NIH 3T3 cell cytotoxicity; 4.3% of 94,000 active; NIH 3T3 viability, CellTiter-Glo ATP luminescence, 48-72 h; Potency, µM (doses to about 96.7 µM), for the others: top-dose activity change, negative = cytotoxicity, usual class: inhibitors; further: on the % scale 0 is the no-effect control and ±100 the full control effect; nearly all actives have a fitted effect of over 55% in size
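Mouse fibroblast NIH 3T3 cells, 400 per well, received compound via pintool and were incubated for 48 or 72 hr prior to CellTiter-Glo ATP luminescence measurement.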
HEK293 tox: HEK 293 cell cytotoxicity; 6.6% of 94,000 active; HEK 293 viability, ATP luminescence (CellTiter-Glo), 48-72 h; Potency, µM (doses to about 115 µM), for inactives: at the top dose activity change, negative = cytotoxicity, hits mostly inhibitors; AID 1345083; further: on the % scale 0 is the no-effect control and ±100 the full control effect; nearly all actives have a fitted effect of over 60% in size
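HEK 293 seeded at 250 cells/well receive compound via pintool. After 48 or 72 hr at 37 degree Celsius, 5% CO2 and 95% humidity, CellTiter-Glo is dispensed and luminescence read following 10 min at room temperature.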
FLuc inh-1: inhibitors of firefly (Photinus pyralis) luciferase; P08659; purified P. pyralis luciferase, luminescence, biochemical; Potency, µM (top dose mostly 115 µM), most hits filed as inhibitors; 2.5% of 76,000 active; AID 1347043; further: on the % scale 0 is the no-effect control and ±100 the full control effect; nearly all actives have a fitted effect of over 65% in size
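Purified 10nM P. pyralis luciferase with 10uM D-luciferin and 10uM ATP in 50mM Tris acetate pH 7.5, 10mM Mg acetate, 0.01% Tween-20, 0.05% BSA. qHTS titration; luminescence read by CCD imager.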
FLuc SDR no ATP: firefly luciferase binding stabilization, ATP absent; Purified FLuc-C-HiBiT, Nano-Glo HiBiT luminescence, no ATP; 7.8% of 1,300 active; Potency, µM (series often up to 32.7 µM), for the others: at the highest dose activation (signal gain), usual class: activators; shares compounds with FLuc inh-1; AID 1963318; further: nearly all actives have a fitted effect of over 55% in size
FLuc SDR ATP: firefly luciferase binding stabilization, ATP added. shares compounds with FLuc inh-1. purified FLuc-C-HiBiT + ATP, HiBiT complementation luminescence. Potency, µM (series often up to 32.7 µM), for inactives: at the top dose activation (gain of signal), most hits filed as activators. 8.7% of 1,300 active. AID 1963319;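 further: signal reports ligand binding via conformational change of the enzyme rather than luciferase catalysis; % of control where 0% means no effect; nearly all actives have a fitted effect of over 55% in size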
FLuc inh-2: inhibitors of firefly luciferase enzymatic activity. purified FLuc-C-HiBiT enzyme, luciferin luminescence. Potency, µM (series often up to 32.7 µM), for the others: at the highest dose activity change, negative = inhibition, most hits filed as inhibitors. shares compounds with FLuc inh-1. 42% of 1,300 active; further: on the % scale 0 is the no-effect control and ±100 the full control effect; nearly all actives have a fitted effect of over 70% in size
Active calls of the source: *; i = inactive; ? = inconclusive; · = no result shown; [ ] = another dose, or the depositor's remark. A selection: hits, their analogues and other compounds. The true share with any hit is near 10%. Unless noted, the call rests on the fitted dose curve; in most records, active means well fitted curve in the direction sought with a large enough effect; inconclusive means small, poorly fitted or top-dose-only effect, or another doubt; inactive means no such curve, though single readings can be large; an effect the other way counts as inactive or inconclusive. Potency means the concentration at half of the fitted maximal effect.

SMILES	hNpr1 antagonist	GPT2 inh	3T3 cytotox	HEK293 tox	FLuc inh-1	others
CCCCOC(=O)N1C[C@H](C(=O)OCC)[C@H]2c3ccccc3N(CC3CC3)C(=O)[C@]21C	·	-10%[27.3 µM]	?	?	·
COc1cc2c(cc1CCc1ccccc1)N(C(=O)C1CCC(C)CC1)CC21CCN(C(C)=O)CC1 (stereo not given)	?	-18%	32µM*	40µM*	i
Cn1nc(-c2ccc3ccccc3c2)cc1[C@H]1CN2CC[C@H]1C[C@@H]2COC(=O)Nc1cccc(C(F)(F)F)c1	4%	i	?	79µM*	i
Cc1cc(-c2cc3c(cn2)CN(CC(C)C)CCN3)ccn1	1%[70.6 µM]	-3%[88.5 µM]	?	?	4.5µM*	FLuc SDR no ATP=?;FLuc SDR ATP=17%[49.3 µM];FLuc inh-2=16µM*
Cc1noc(C)c1S(=O)(=O)N1[C@H]2CC[C@@H]1c1cnc(-c3ccccc3)nc1C2	?	4%	-26%	?	i
CCOC(=O)[C@H]1CN(C(=O)OCC(C)(C)C)[C@]2(C)C(=O)N(CC3CC3)c3ccccc3[C@H]12	·	-1%[27.3 µM]	?	?	·
O=C(Cc1ccc(F)cc1Cl)N1C[C@H]2CC[C@@H]1CN(Cc1cccnc1)C2	?	-2%[11.5 µM]	-29%	35µM*	i
CCCCOC(=O)N1C[C@H](C(=O)OCC)[C@H]2c3ccccc3NC(=O)[C@]21C	·	-10%[27.3 µM]	-18%[46.1 µM]	?	·
COc1ccc(CNC[C@H]2C[C@@H]3CCN2C[C@@H]3c2cc(-c3ccc4ccccc4c3)nn2C)cc1	0%	4%	25µM*	?	i
COc1ccccc1-c1cc([C@H]2CN3CC[C@H]2C[C@@H]3COC(=O)NC(C)C)nc(C)n1	-4%[70.6 µM]	2%[88.5 µM]	45µM*	?	i
CCCS(=O)(=O)N1[C@H]2CC[C@@H]1c1cnc(C)nc1C2	13%	3%	i	i	i
COc1cccc(-c2cnc3[nH]cc(CC(=O)N4CCN(C)CC4)c3c2)c1	-19%[70.6 µM]	i	?	?	20µM*
COc1ccc(C(=O)N2CCC3(CC2)c2nccn2-c2ccccc2CN3C)cc1	2%	i	i	-3%	i
C[C@H]1CN(Cc2ccc(CC(=O)N3CCC(Nc4cccc(F)c4)CC3)cc2)CCN1	·	-25%	·	·	·
CCOC(=O)[C@H]1CN(C(=O)Cc2ccccc2)[C@]2(C)C(=O)N(CCOC(C)=O)c3ccccc3[C@H]12	·	i	-22%[46.1 µM]	?	·
Cc1ccc(C)c(S(=O)(=O)N2[C@H]3CC[C@@H]2c2cnc(-c4ccccc4)nc2C3)c1	?	i	-17%	-41%	i
Cn1nc(C2CCCCC2)cc1[C@H]1CN2CC[C@H]1C[C@@H]2CNC(=O)NCc1ccccc1	1%	-2%	?	79µM*	i
CCC(CC)c1cc([C@H]2CN3CC[C@H]2C[C@@H]3COC(=O)Nc2ccccc2)nc(-c2ccncc2)n1	-2%	?	-18%	-14%	i
Cn1nc(C2CCCCC2)cc1[C@H]1CN2CC[C@H]1C[C@@H]2CNC(=O)c1ccc2c(c1)OCO2	-2%	-6%	?	?	i
CC(C)(C)CC(=O)N1C[C@@H]2C[C@H](C1)c1ccc(NC(=O)Nc3cccc(F)c3)c(=O)n1C2	5%	?	?	?	14µM*	FLuc SDR no ATP=14%;FLuc SDR ATP=8%;FLuc inh-2=-15%
COc1ccc(CCC(=O)N2[C@H]3CC[C@@H]2c2cnc(-c4ccc(F)cc4)nc2C3)cc1	?	i	?	?	?
Cc1ccccc1Cn1cccc(C(=O)Nc2nc3ccccc3s2)c1=O	·	·	·	·	·	FLuc SDR no ATP=?;FLuc SDR ATP=?;FLuc inh-2=0.88µM*
O[C@@H]1CNC2Cc3c([nH]c4ccccc34)C1C2 (stereo not given in full)	·	·	-28%	?	·
COc1c(C)cnc(CN2CCC3(C2)C(=O)N(C)C(=O)N3C)c1C (stereo not given)	·	i	-22%	-14%	·
Cc1ccsc1C(=O)N1CCC2(CC1)NCc1ccccc1-n1ccnc12	-9%	i	28µM*	-17%	i
SMILES	hNpr1 antagonist	GPT2 inh	3T3 cytotox	HEK293 tox	FLuc inh-1	others
COc1ccc(NC(=O)NC[C@H]2C[C@@H]3CCN2C[C@@H]3CN2CCN(c3ccccc3OC)CC2)cc1	-18%	-3%	?	89µM*	i
COc1cccc(Nc2cc3c(cn2)CN(C)CCN3)c1	-18%[70.6 µM]	3%[88.5 µM]	?	?	4.5µM*	FLuc SDR no ATP=20%[65.7 µM];FLuc SDR ATP=15%[65.7 µM];FLuc inh-2=23µM*
O=C1Nc2ccccc2C12CCN(CC1CC1)CC2	·	-9%[88.5 µM]	1%[174 µM]	-6%[230 µM]	·
O=C(O)C1=NOC2CN(CC3CCCCC3)CC12 (stereo not given)	·	2%[88.5 µM]	2%[138 µM]	i	·
Cn1nc(-c2cccs2)cc1[C@H]1CN2CC[C@H]1C[C@@H]2CNC(=O)NCc1ccccc1	0%	-4%	-30%	-15%	i
CN1CCN(C(=O)Cc2c[nH]c3ncc(-c4ccc5c(c4)OCO5)cc23)CC1	-1%[70.6 µM]	-4%[88.5 µM]	?	?	22µM*
COc1ccc(S(=O)(=O)NC[C@H]2C[C@@H]3CCN2C[C@@H]3CN(C)c2ccccc2)cc1	1%[70.6 µM]	3%[88.5 µM]	35µM*	?	i
COc1ccc(OC)c(S(=O)(=O)NC[C@H]2C[C@@H]3CCN2C[C@@H]3c2cc(-c3cccs3)nn2C)c1	-15%	1%	79µM*	?	i
CN1C(=O)C(Cc2ccc3ccccc3c2)N=C(c2ccc(O)cc2)c2cc(Cl)ccc21 (stereo not given)	·	i	·	·	·
CC(=O)OC1CC(O)C2(C)C(CC(OC(C)=O)C3(C)C2CCC2(C)C(c4ccoc4)C(=O)C4OC423)C1(C)C (stereo not given)	·	i	·	·	·
Cc1ccc(S(=O)(=O)NC[C@H]2C[C@@H]3CCN2C[C@@H]3CN2CCc3ccccc32)cc1	-9%[70.6 µM]	?	45µM*	28µM*	i
COc1ccc(-c2cc([C@H]3CN4CC[C@H]3C[C@@H]4CNS(=O)(=O)c3ccc(Cl)cc3)n(C)n2)cc1OC	-5%	0%	?	28µM*	i
